Results from PubChem BioAssay AID1489 (National Center for Advancing Translational Sciences (NCATS), 2009).
Results filed as inconclusive are left out. Calls of active or inactive are those of the source. Calls come from the whole dose curve; as a rule, active = well fitted antagonist curve with a large enough effect in the main read-out, with a control signal flat; inconclusive = small, poorly fitted or top-dose-only effect; inactive = no such curve, though single readings can be large or run the other way.

What follows are compounds tested against Neuropeptide S receptor (Homo sapiens) (UniProt Q6W5P4) (assay: Confirmation Concentration-Response Assay for Antagonists of the Neuropeptide S Receptor: Calcium Signal Transduction). Conditions: CHO-NPSR cells, NPS-induced calcium flux, FDSS; series mostly up to 19.3 µM; activity change, negative = inhibition: at the top concentration.
Chain of Neuropeptide S receptor (Homo sapiens) (Q6W5P4 whole entry, looked up): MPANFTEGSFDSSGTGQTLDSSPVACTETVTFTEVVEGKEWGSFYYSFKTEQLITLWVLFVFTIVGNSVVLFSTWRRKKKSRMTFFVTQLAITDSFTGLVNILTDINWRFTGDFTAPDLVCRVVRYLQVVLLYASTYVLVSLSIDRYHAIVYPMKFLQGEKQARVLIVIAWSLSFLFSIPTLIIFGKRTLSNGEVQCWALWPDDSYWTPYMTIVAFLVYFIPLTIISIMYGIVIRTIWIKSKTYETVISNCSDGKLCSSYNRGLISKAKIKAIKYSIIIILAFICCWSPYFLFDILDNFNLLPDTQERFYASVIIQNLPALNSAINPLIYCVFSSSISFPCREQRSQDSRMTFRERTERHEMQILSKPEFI
Procedure, shortened: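 Calcium flux was measured by kinetic fluorescence in dye-loaded CHO-NPSR cells, first after compound addition (210 s), then after NPS challenge (60 nM in stimulation reagent, 140 s). Hill-equation fitting gave AC50.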

Row | SMILES | activity change, negative = inhibition | Potency
1 | O=C(NCCCN1CCOCC1)c1cc2c(=O)[nH]c3ccccc3c2s1 | 4.7% (inactive) | –
2 | CCSc1nc2c(c(=O)n1Cc1ccccc1)SC(C)C2 (stereo unspecified) | -2.84% (inactive) | –
3 | O=[N+]([O-])c1ccc(-c2nc(C(Cl)Cl)c3ccccc3n2)cc1 | -23.4% (inactive) | –
4 | Cc1cc(OCC(=O)c2ccc(Br)cc2)ccc1N1C(=O)CCC1=O | -13.3% (inactive) | –
5 | Cc1ccc2nc3ccc(N4CCCCCCC4)nn3c(=O)c2c1 | -5.95% (inactive) | –
6 | COCCCn1cnc2c(c1=O)c1nc3ccccc3nc1n2CCc1ccccc1 | 9.86% (inactive) | –
7 | COc1ccc(N(CC(=O)Nc2cccc(SC)c2)S(C)(=O)=O)cc1Cl | -16.1% (inactive) | –
8 | C/C(=N\NC(=S)NC1CCCCC1)c1c(F)cccc1F | -22.3% (inactive) | –
9 | Cn1nc(-c2ccc(Cl)cc2)nc2c(=O)n(C)c(=O)nc1-2 | 25.8% (inactive) | –
10 | CC(=O)c1sc(N/N=C\c2ccccc2O)nc1C | – | 1120 nM (active)
11 | CCn1cc(C(=O)NCC2CCCO2)c(=O)c2cc(S(=O)(=O)N3CCCCCC3)ccc21 (stereo unspecified) | 15% (inactive) | –
12 | COc1ccccc1-c1nnc(SC2CCc3ccccc3NC2=O)s1 (stereo unspecified) | -30% (inactive) | –
13 | Cc1cccc(-c2nnc(SCc3cc(=O)[nH]c4ccccc34)n2C)c1 | -8.64% (inactive) | –
14 | O=[N+]([O-])c1cc2c(cc1/C=N/n1c(-c3ccccc3)n[nH]c1=S)OCO2 | -1.53% (inactive) | –
15 | O=C(CSC1=NCCS1)Nc1ccnc2ccccc12 | -15.5% (inactive) | –
16 | COc1ccc(/C=C2\CCCC3C2=NN(C(=O)c2ccco2)C3c2ccc(OC)c(OC)c2)cc1OC (stereo unspecified) | 14.6% (inactive) | –

Row | SMILES | activity change, negative = inhibition | Potency
17 | CN(C)C(=O)Oc1cccc([N+](C)(C)C)c1 | 20.5% (inactive) | –
18 | CCOC(=O)c1cnc(-n2nc(C)cc2C)nc1Nc1ccc(C)cc1 | -19.5% (inactive) | –
19 | Cc1nn(C)cc1/C=N/NC(=S)Nc1ccccc1 | 3.91% (inactive) | –
20 | O=C(Nc1nccs1)C1CCCN1S(=O)(=O)c1ccc(Cl)cc1 (stereo unspecified) | 0.929% (inactive) | –
21 | CCN(CC)S(=O)(=O)c1ccc2c(c1)nc(SC(C)C(N)=O)n2-c1ccc(OC)cc1 (stereo unspecified) | -17.6% (inactive) | –
22 | COc1ccc(NC(=O)/C(Cl)=C(/Cl)S(=O)Cc2ccc(C)cc2)cn1 (stereo unspecified) | – | 2240 nM (active)
23 | O=C1CC(NCc2ccncc2)C(=O)N1c1ccccc1 (stereo unspecified) | 7.53% (inactive) | –
24 | Cc1ccc(NC(=S)NNC(C)(C)C)cc1 | 9.85% (inactive) | –
25 | CCCN1C(=O)/C(=C\C=C2/C=CN(CC)c3ccccc32)SC1=S | -24.1% (inactive) | –
26 | O=c1cc(CNCCCO)c2ccccc2[nH]1 | -1.54% (inactive) | –
27 | CCc1ccc2oc(-c3cc(N)cc(C)c3O)nc2c1 | 12% (inactive) | –
28 | CN(C)c1ccc(N=Cc2ccco2)cc1 | -23.3% (inactive) | –
29 | COc1ccc(N=C2S/C(=C\c3ccc(N4CCOCC4)o3)C(=O)N2CCc2c[nH]c3ccccc23)cc1 | – | 2240 nM (active)
30 | CN(C)C(=S)N=Nc1[nH]c2ccccc2c1O | 15.4% (inactive) | –
31 | Nc1ccc(-c2nc3c(Cl)cc(N)cc3[nH]2)cc1 | -10.2% (inactive) | –
